Anthrax LT inh: blocks cellular internalization of anthrax lethal toxin | Potency, µM (doses to about 40 µM), inactives show top-dose activity change, negative = inhibition, actives largely listed as inhibitors | Cells, anthrax lethal toxin internalization, FRET ratio (460/530) | actives 0.67% (n = 70,000) | AID 912; also: % is scaled to controls: 0 for no effect and ±100 for the full control effect; nearly all actives have a fitted effect of over 50% in size
AmpC nodet inh: inhibitors of E. coli AmpC beta-lactamase without detergent. Potency, µM (top dose mostly 28.7 µM), without a hit: at the top dose activity change, negative = inhibition. AmpC nitrocefin hydrolysis, absorbance 480 nm, no detergent. actives 1.8% (n = 71,000). P00811; also: % of control where 0% means no effect
Target sequence (P00811 whole entry, looked up): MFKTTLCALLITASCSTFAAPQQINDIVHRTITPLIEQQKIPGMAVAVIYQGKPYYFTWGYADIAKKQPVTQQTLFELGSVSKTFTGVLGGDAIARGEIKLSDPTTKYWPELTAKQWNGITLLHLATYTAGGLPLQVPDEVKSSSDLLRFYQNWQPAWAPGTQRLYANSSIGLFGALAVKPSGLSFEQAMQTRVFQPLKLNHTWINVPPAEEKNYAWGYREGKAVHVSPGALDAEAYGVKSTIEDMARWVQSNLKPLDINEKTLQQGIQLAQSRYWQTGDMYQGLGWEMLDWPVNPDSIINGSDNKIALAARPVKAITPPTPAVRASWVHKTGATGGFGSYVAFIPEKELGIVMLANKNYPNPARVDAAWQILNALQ
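Enzyme, pH 7.0 phosphate. Compound titrations were pre-incubated with AmpC for 15 min at room temperature before nitrocefin (stock 800 uM) addition; product formation was recorded at 480 nm every 20 s for 4 min.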
SmPrx2 inh: Schistosoma mansoni Prx2 inhibition. S. mansoni Prx2 activity coupled to TGR/GSH (TGR is thioredoxin glutathione reductase), NADPH fluorescence loss, qHTS. Potency, µM. actives 0.07% (n = 65,000). AID 448
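Prx2 activity was followed as the loss of NADPH fluorescence (ex 365/em 450 nm), read every 30 sec for 8 min after H2O2 start. The enzyme mix (50 nM Prx2, 25 nM TGR, GSH, NADPH; pH 7.4 phosphate buffer) was incubated with compound for 15 min at room temperature first.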
AmpC inh det: AmpC beta-lactamase inhibition, detergent assay. P00811. purified AmpC, nitrocefin hydrolysis with detergent. Potency, µM (series often up to 28.7 µM), for the others: at the highest dose activity change, negative = inhibition. actives 0.09% (n = 71,000). AID 584; active = well fitted curve in the direction sought with a large enough effect; inconclusive = small, poorly fitted or top-dose-only effect; also: % is scaled to controls: 0 for no effect and ±100 for the full control effect
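E. coli AmpC (5.3 nM) in 20 mM phosphate pH 7.0 with 0.01% Triton X-100, preincubated 15 min RT with compound; nitrocefin (2 uL of 800 uM stock) hydrolysis followed by 480 nm absorbance every 20 s over 4 min.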
Numbers without * were called inactive; ? = inconclusive; · = no result given; [ ] = another dose, or the depositor's remark. The list is not random: actives were taken first. Their share in the collection is about 2.4%. Unless noted, calls follow the shape of the full dose curve. Potency is read from the fitted curve at half-maximal effect.

SMILES | Anthrax LT inh | AmpC nodet inh | SmPrx2 inh | AmpC inh det
COc1ccc2[nH]cc(CCNc3ccnc(-c4ccccc4C)n3)c2c1 | ? | -4% | >57 | -3%
O=c1cc(N2CCc3ccccc3C2)[nH]c(=O)n1-c1ccc(Cl)cc1 | 5% | 16µM*[single pt active] | >57 | -3%
Cc1cc(C(C)(C)C)c(O)c(C(C)(C)C)c1 | · | 4% | · | 12%
CN1CCN(C(=O)C(Cc2ccccc2)NS(=O)(=O)c2ccc3c(c2)CCC(=O)N3)CC1 (stereo not drawn) | 3% | 4µM*[single pt active] | >57 | 7%
COc1cccc(-n2c(Cc3cc(=O)[nH]c(=O)[nH]3)nnc2SCC(=O)NC2CCCCC2)c1 | 1% | ? | >57 | 16%
CC(C)NS(=O)(=O)c1ccc2c(c1)oc(=O)n2C | 4% | 8% | >57 | 11%
Cc1cccc2cc(C#N)c(SCC(=O)N3CC(=O)Nc4ccccc43)nc12 | -12% | 16µM*[single pt active] | >57 | -4%
COc1ccc(OC2C(O)COC2/C=C/C#Cc2ccc(F)cc2F)cc1 (stereo not drawn) | -4%[8 µM] | · | · | ·
CCCC[C@@H]1C[C@H]1C(NC(=O)c1ccccc1)c1ccccc1 (stereo partly drawn) | 2% | -20% | >57 | -2%
NC(=O)c1ncn([C@@H]2O[C@@H](CO)[C@@H](O)[C@H]2O)n1 | · | 8% | ? | -3%
CCOC(=O)c1c(N)nn(C(C)=O)c1-c1ccccc1 | -1% | 2% | >57 | -7%
Cc1cccc([C@@H]2CN(C)CCc3c2cc(O)c(O)c3Cl)c1 | ? | 18% | >57 | -8%
O=C(NCCN1CCN(C(=O)Nc2ccccc2)CC1)Nc1ccccc1 | -15% | 4µM*[single pt active] | >57 | 12%
CC(CN(C)Cc1ccccc1)OC(=O)C1COc2ccccc2O1 (stereo not drawn) | 5% | 4µM*[single pt active] | >57 | 10%
Cc1ccn2cc(C(=O)Nc3ccc4c(c3)OCCO4)nc2c1 | 7.9µM* | 10% | >57 | -4%
COc1ccc(OCCSc2ncnc3nc[nH]c23)cc1 | -7% | 4µM*[single pt active] | >57 | 11%
CCOC(=O)N1CCC(Nc2c(NCCCN(C)Cc3ccccc3)c(=O)c2=O)CC1 | 6% | 4µM*[single pt active] | >57 | 15%
Cc1ccc(CNC(=O)CS(=O)Cc2nc(-c3ccccc3C)oc2C)cc1 (stereo not drawn) | ? | 94% | >57 | 12%
COc1ccc(S(=O)(=O)Cc2ccc(C(=O)N3CCN(c4ccccn4)CC3)o2)cc1 | -14% | 4µM*[single pt active] | >57 | 11%
Cc1cccc(N2CCN(C(=O)c3cc4c(=O)n(C)c5ccccc5c4n3C)CC2)c1C | -18% | 4µM*[single pt active] | >57 | 11%
Cc1cc(O)ccc1Nc1nc2ccccc2nc1Nc1ccc(O)cc1C | 16% | 13µM* | · | 4%
CSc1ncnc2c1ncn2CC(=O)[C@H]1CC[C@H]2[C@H]3CCC4=CC(=O)CC[C@@]4(C)[C@@H]3CC[C@@]12C | ? | 66%[5.75 µM] | >57 | -5%[5.75 µM]
NCCNC(=S)S | ? | -4%[5.75 µM] | >57 | -4%[5.75 µM]
S=C=Nc1cccc(C2(N3CCCCC3)CCCCC2)c1 | 13µM* | 27% | >57 | 1%
CO[C@H]1COC(=O)[C@H](C)NC(=O)C/C=C\[C@@H](C)[C@H](OC)COC(=O)C/C=C\[C@@H]1C | 6%[8 µM] | · | · | ·
SMILES | Anthrax LT inh | AmpC nodet inh | SmPrx2 inh | AmpC inh det
COc1ccccc1N1CCN(CCN(C(=O)c2ccc(I)cc2)c2ccccn2)CC1 | ? | 149% | >57 | 14%
COc1ccc(C)cc1NC(=O)c1ccoc1C | 7% | 2% | · | 2%
CCC(C)[C@@H](NC(=O)OC(C)(C)C)c1nnc(S(=O)(=O)Cc2cccc(C)c2)o1 (stereo partly drawn) | ? | 7.9µM* | >57 | 4µM*
COc1ccc(S(=O)(=O)Cc2ccc(C(=O)NC3CCCC3)o2)cc1 | -9% | 4µM*[single pt active] | >57 | 15%
CCSC1(SCC)N=C(N)C2(C#N)C(c3ccc(OC)c(OC)c3OC)C12C#N (stereo not drawn) | 10µM* | 39% | >57 | -4%
NC(=NCc1ccc(Cl)c(Cl)c1)NC(=O)c1nc(Cl)c(N)nc1N | ? | 13µM*[single pt active] | >11 | 0%
O=C(NCCc1c[nH]c2ccccc12)c1c(Cl)nc2sccn12 | 9% | 13µM* | >57 | -3%
CCOC(=O)C1CCCN(c2c(NCC3CCCO3)c(=O)c2=O)C1 (stereo not drawn) | -6% | 3.2µM*[single pt active] | >57 | 11%
CO[C@]1(NC(=O)C2SC(=C(C(N)=O)C(=O)O)S2)C(=O)N2C(C(=O)O)=C(CSc3nnnn3C)CS[C@H]21 (stereo partly drawn) | 0.5µM* | ? | >57 | 2µM*
Cc1cccc(CN2CCC(CNC(=O)C3CCCN(S(=O)(=O)c4cnc[nH]4)C3)CC2)c1 (stereo not drawn) | -11% | 3.2µM*[single pt active] | >57 | 12%
O=C(O)CCNc1ncnc2nc[nH]c12 | -3%[8 µM] | -3%[5.75 µM] | >57 | -2%[5.75 µM]
CCOC(=O)N1CCN(c2c(N3CCC(N4CCCCC4)CC3)c(=O)c2=O)CC1 | 11% | 4µM*[single pt active] | >57 | 12%
CCOc1cccc(-c2nnc3sc(COc4ccc(C)cc4)nn23)c1 | -13% | 16% | >57 | 1%
C1CCCNCC1 | -5% | -6% | · | 10%
CC1CCN(CC(C)OC(=O)c2ccc3c(c2)OCCO3)CC1 (stereo not drawn) | -7% | 4µM*[single pt active] | >57 | 27%
Cc1cccc(NC(=O)Nc2ccc(C#N)cc2)n1 | -7% | 0% | >57 | 3%
Cc1oc(-c2ccccc2F)nc1CS(=O)CC(=O)NCc1ccc2c(c1)OCO2 (stereo not drawn) | -11% | 4µM*[single pt active] | >57 | 12%
CCN(CC)S(=O)(=O)c1ccc(C(=O)OCCN2C(=O)CCC2=O)cc1 | 3% | 4µM*[single pt active] | >57 | 11%
C=CCOC(=O)C1=C(C)Nc2nnnn2C1c1cc(OC)ccc1OC (stereo not drawn) | 7% | 14% | >57 | -5%
CC(C)(Oc1ccc([C@@H]2CC2(Cl)Cl)cc1)C(=O)O | -18%[3.58 µM] | -4%[12.8 µM] | >57 | -2%[12.8 µM]
Cc1cccc2ccccc12 | -7% | -1% | · | 8%
COc1ccc(OC)c(C2CC(=O)N3CN(c4cccc(Cl)c4)CSC3=C2C#N)c1 (stereo not drawn) | -30% | -23% | >57 | 8%
CCOC(=O)C1CCCN(c2c(NCC3CCCN3CC)c(=O)c2=O)C1 (stereo not drawn) | -11% | 4µM*[single pt active] | >57 | 11%
O=c1cnc2cnc(Oc3cccc(Cl)c3)nc2n1C1CC1 | -4% | 24% | >57 | -1%
Nc1[nH]c(=S)[nH]c(=O)c1N=Nc1c(Br)cc(S(N)(=O)=O)cc1Br | -10%[8 µM] | -5%[5.75 µM] | >57 | -1%[5.75 µM]
O=C(c1csnn1)N1CCC2(CC1)CCN(C(c1ccccc1)c1ccccc1)CC2 | ? | 110% | >57 | 2%
CCOC(=O)N1CCN(c2c(N3CCc4ccccc43)c(=O)c2=O)CC1 | ? | 4µM*[single pt active] | · | 14%
CS(=O)(=O)Nc1cccc(-c2nc(NCc3ccccc3)c3ccccc3n2)c1 | ? | 6% | >57 | 8%
COc1cccc(Cn2c(=O)c(-c3cn(C)c4ccccc34)nc3cnc(OC)nc32)c1 | 3% | -11% | >57 | 0%

Assay outcomes: PubChem, National Center for Advancing Translational Sciences (NCATS)
